Results on 74 compounds are retold here after PubChem BioAssay AID743397 (Broad Institute, 2014).

The inhibition is the drop in the measured response relative to a control, in per cent.

The structures appear in SMILES notation. Hit rate of the full screen: of about 340,000 compounds, about 330 (0.097%) were called active. Only a selection was taken, and actives are over-represented in it overall. Unmarked numbers belong to inactive results.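 How the source made its calls: active means mean replicate inhibition of at least 30% and at least 1% of replicates passing that level; inconclusive means only one of the two criteria is met; inactive means neither criterion is met.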

The subject of the assay is Voltage-dependent L-type calcium channel subunit alpha-1D (CaV1.3) ICDI/IQ interaction. The assay is described as follows: Disruptors of the CACNA1D IQ motif to Ca2+-dependent inactivation inhibitor domain association, primary screening, Förster resonance energy transfer in intact living cells, one concentration (AID 743397).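 Further: 0% = median of the neutral control wells.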 Particulars: HEK cells, CFP/YFP FRET ICDI-IQ, plate reader, 10 min; at 12.3 µM; hits give high values; percent FRET-ratio fall versus neutral wells.
In the case of `CCCCc1c(-c2ccc(Cl)cc2)ncn1CCc1ccccc1OC`, the inhibition was -10.1%. For `CC(C)[C@H]1COCCS(=O)(=O)N1Cc1ccccc1-c1cccc2c1sc1ccccc12`, the inhibition was -4.21%. Consider `CCCCc1c(-c2ccc(Br)cc2)ncn1CCc1ccccc1OC`, for which the inhibition was -9.97%.

Regarding `COc1ccccc1CCn1cnc(-c2ccccc2)c1C(C)C`, the inhibition was -7.51%. Consider `Cc1[nH]nc2c1C(c1ccc(Br)cc1)NC2=O` (centres undefined), for which the inhibition was -4.02%. Regarding `OC(c1ccccc1)(c1ccccc1)C1CCN(CCCOc2ccc(-c3ccsc3)cc2)CC1`, the inhibition is -9.67%. For the compound `N#Cc1cccc(Nc2c3c(nc4ccccc24)CCCC3)c1`, the inhibition is -2.56%. Regarding `CCOC(=O)N1CCN(C(=O)C[C@H]2C[C@@]3(C(=O)OC)C(=C[C@H](C4CCCC4)O[C@@H]3C)N(Cc3ccccc3)C2=O)CC1`, the inhibition is -8.9%. Turning to `C[C@H](O)[C@@H]1C(=O)N2CCc3c([nH]c4c(-c5ccc6c(c5)OCO6)cccc34)[C@@H]2C[C@@H]1N(C)C(=O)c1ccco1`, the inhibition is -4.05%. To `COc1ccc(C2CC(c3cccs3)=NN2c2nc(C)c(C(C)=O)s2)cc1OC` (centres undefined) belongs 168% (active). Consider `COc1cccc(CNC(=O)[C@H]2CCCN2C(=O)[C@H]2CCCN2C(=O)c2cc(F)cc(F)c2)c1`, for which the inhibition is -7.03%. On to `Cc1nc2c(OCc3ccc(Cl)cc3Cl)cccn2c1N(C)CC1CC1`, for which the inhibition was -6.39%. With `Nc1ncnc2c1ncn2[C@@H]1O[C@H](C(=O)N[C@@H](CCc2ccccc2)C(=O)N2CCCN(Cc3cccs3)CC2)[C@@H](O)[C@H]1O`, the inhibition was -9.97%.

As for `C=CC[C@]12C[C@@]3(O[C@H](c4ccc(C(F)(F)F)cc4)N=C3C[C@H](c3ccc(OC)cc3)[C@H]1C)N(C1CCN(Cc3ccccc3)CC1)C2=O`, the inhibition is -3.62%. As for `CN(C)CCOCCOc1ccc(Cl)c2ccccc12`, the inhibition was 62.4% (active). Consider `C[C@H](O)[C@@H]1CN2CCc3ccc(-c4ccc5c(c4)OCO5)cc3[C@@H]2C[C@@H]1N(C)C(=O)C1CCCCC1`, for which the inhibition is -2.76%.

Consider `CC(C)(C)n1nc(C2CC2)c(Br)c1NC(=O)c1ccccc1F`, for which the inhibition was -11.7%.

As for `CCCCCCCCN1C(=O)[C@@H](CC(=O)NCc2ccc(C)o2)C[C@@]2(C(=O)OC)C1=C[C@H](C(C)(C)C)O[C@@H]2C`, the inhibition was -10.3%. For the compound `CC(=O)C1=C(C)N(Cc2ccccc2)C(=S)NC1c1cccc(Br)c1` (centres undefined), the inhibition is -5.09%. Take `COC(=O)[C@]12C[C@H](CC(=O)NCc3cccc(C(F)(F)F)c3)C(=O)N(Cc3ccc4c(c3)OCO4)C1=C[C@H](COCc1ccccc1)O[C@@H]2C`: the inhibition was -9.09%. `Cc1ccc(N)cc1CN1CCN(c2ncc(Cc3ccccc3)cn2)CC1`: the inhibition is -2.7%. As to `Cc1cc(N2CCN(C(=O)OC(C)(C)C)C[C@H]2C)ccc1N1CCN(Cc2ccccc2)[C@H](C)C1`, the inhibition was -7.25%. `CCOC(=O)c1cccc(NC(=O)C2CCCN(S(=O)(=O)c3cnc[nH]3)C2)c1` (centres undefined): the inhibition is -9.58%. With `C[C@H](CO)N1C[C@H](C)[C@@H](CN(C)C(=O)Nc2ccccc2F)OCc2cn(nn2)CCCC1=O`, the inhibition is -4.14%. `O=C(NS(=O)(=O)c1cccs1)[C@H]1O[C@@H](n2ccc(=O)[nH]c2=O)[C@H](O)[C@@H]1O`: the inhibition was -3.64%.

On to `CC(C)C[C@H](NC(=O)CC1CCCC1)C(=O)N1CCC[C@H]1C(=O)NCc1ccccc1`, for which the inhibition is -8.63%. In the case of `CC(=O)c1ccc(S(=O)(=O)NCC2CCN(C(=O)C(=O)c3cccs3)CC2)cc1`, the inhibition is -7.65%. In the case of `Cc1nc(NC(=O)C(C)(C)C)sc1[N+](=O)[O-]`, the inhibition is -3.6%. In the case of `c1ccc(-c2ccc(OCCN3CCOCC3)cc2)cc1`, the inhibition was -9.07%. With `O=c1[nH]c(-c2ccccc2)cn1C1CCN(Cc2ccc(-c3nc4ccc(F)cc4nc3-c3ccccc3)cc2)CC1`, the inhibition is -6%. As for `COC(=O)Cc1nnn2c1[C@H](C)[C@@H](OC)c1cc(Br)ccc1-2`, the inhibition was -5.26%. To `c1ccc2cc3c(NCCN4CCOCC4)ccnc3cc2c1` belongs 147% (active); to `CCOC(=O)c1ccc(-c2ccc3ncnc(N(C)Cc4sccc4C)c3c2)o1`, -9.32%; to `CC(=O)c1ccc(-c2cnc3c(NC=O)cc(-c4cccc(NS(C)(=O)=O)c4)cn23)cc1`, -5.47%. With `CCCCC[C@H](C)N1C[C@@H](COCc2ccccc2)Oc2cc(N3CC[C@@H](N(C)C)C3)ccc2S1(=O)=O`, the inhibition is -7.78%. To `COC(=O)[C@@]12C[C@@H](CC(=O)NCCCCc3ccccc3)C(=O)N(Cc3ccccc3)C1=CCC(C)(C)C2` belongs -17%; to `COc1ccc(C2CC(c3cccs3)=NN2C(=O)CSc2nnc(N)s2)cc1OC` (centres undefined), -6.31%. Regarding `CC(=O)Nc1ccc(OC(=O)COc2ccc(Br)cc2)cc1`, the inhibition is -4.58%. In the case of `Fc1ccc(-c2ccc(NCCN3CCOCC3)nn2)cc1`, the inhibition was -2.08%.

Regarding `Nc1[nH]c(C(=O)c2ccc(Br)cc2)c(-c2ccc3c(c2)OCO3)c1C(=O)NCCc1c[nH]c2ccccc12`, the inhibition was -16.2%.

On to `CCOC(=O)C1CSCCS(=O)(=O)N1Cc1ccc(Cl)cc1` (centres undefined), for which the inhibition was -4.73%.

Take `Cc1cccc(N2CCN(C(=O)C3CCN(S(=O)(=O)c4cnc[nH]4)CC3)CC2)c1C`: the inhibition is -5.87%. On to `COCCCNC(=O)C[C@H]1C[C@@]2(C(=O)OC)C(=C[C@H](C(C)(C)C)O[C@@H]2C)N(Cc2ccc3c(c2)OCO3)C1=O`, for which the inhibition is -3.83%.

Take `CCOc1ccc(C2C3=C(CCCC3=O)N(CC(=O)O)C3=C2C(=O)CCC3)cc1`: the inhibition is -13.8%. The same measure for `CSc1ccc(Oc2cccc3c2S(=O)(=O)N([C@H](C)c2ccccc2)C[C@@H](COCc2ccccc2)O3)cc1C`: -9.54%; for `COC(=O)[C@]12C[C@H](CC(=O)NCCc3ccccc3OC)C(=O)N(Cc3ccccc3)C1=C[C@H](C(C)C)O[C@@H]2C1CC1`: -8.67%. Take `O=C(Nc1ccc(C(F)(F)F)cc1)c1cccc(-n2cnnn2)c1`: the inhibition was -5.18%.

Turning to `COC(=O)C1=C(C)NC(=S)NC1c1ccc(OC)cc1` (centres undefined), the inhibition was -4.39%. Take `CCOC(=O)C1=C(C(=O)OCC)C2N(Cc3ccc(C#N)cc3)c3ccccc3[C@@]23C[C@@H](C(=O)OC)N(S(=O)(=O)c2ccc(F)cc2)C3=N1` (some centres undefined): the inhibition was -8.5%. Consider `O=C1Nc2ccccc2C1=NN=Cc1ccco1`, for which the inhibition was -4.56%.

Take `Nc1ncnc2c1ncn2[C@@H]1O[C@H](C(=O)N[C@@H](CCc2ccccc2)C(=O)NCC(=O)N2CCOCC2)[C@@H](O)[C@H]1O`: the inhibition was -4.61%.

In the case of `COc1ccc(-c2ccc3c(n2)CCCN3S(=O)(=O)c2ccc(C)cc2)cc1`, the inhibition is -4.73%. The same measure for `CCn1c(=N)c(C(=O)NCCCOC)cc2c(=O)n3cccc(C)c3nc21`: 45.8% (active).

For `CC1CCCN(c2cccc3c2S(=O)(=O)N(Cc2ccc(F)cc2)[C@@H](C)[C@H](c2ccccc2)O3)C1` (some centres undefined), the inhibition is -4.9%. In the case of `COc1cccc(-c2cc(CNC(=O)[C@@H](Cc3ccccc3)NC(=O)[C@H]3O[C@@H](n4cnc(C(N)=O)n4)[C@H](O)[C@@H]3O)no2)c1`, the inhibition was -2.93%. As to `COC(=O)C(C(=O)OC)c1ccccc1NS(=O)(=O)c1cccc2ccccc12`, the inhibition is -10.7%. To `CCc1ccc(C2=CC(=O)CC(C)(C)C2=O)cc1` belongs -7.01%. Regarding `COC(=O)C1=C(C)N(Cc2cccc(C(F)(F)F)c2)C(=NCc2ccccc2)NC1c1ccc(Cl)cc1` (centres undefined), the inhibition was -3.3%. `COc1cccc(NC(=O)N(C)C[C@@H]2OCc3cn(nn3)CCCC(=O)N([C@@H](C)CO)C[C@H]2C)c1`: the inhibition is -4.88%. To `COC(=O)C1=C(C)N(Cc2ccccc2C(F)(F)F)C(=NCc2ccc(OC)cc2)NC1c1cccc(C(F)(F)F)c1` (centres undefined) belongs -9.27%; to `CN1C(=O)C(Br)(Br)CC1c1cccnc1` (centres undefined), -4.22%; to `COc1ccc(-c2cc(NC=O)c3ncc(-c4cc(OC)c(OC)c(OC)c4)n3c2)c(OC)c1`, -3.57%. Turning to `C[C@@H]1CN([C@H](C)CO)C(=O)CCCn2cc(nn2)CO[C@H]1CN(C)C(=O)Nc1ccc(N2CCCCC2)cc1`, the inhibition was -8.15%. As to `CN1CCCc2nc(-c3ccccc3)ccc21`, the inhibition is -4.26%. With `C[C@@H](CN1C2=NC[C@@H](Cc3ccccc3)N2C[C@H]1Cc1ccc(O)cc1)NC(=O)CCC1CCCCC1`, the inhibition was -5.25%.

Take `CCCCCc1c(-c2ccc(OC)c(OC)c2)ncn1CCc1ccccc1OC`: the inhibition was -11%. As to `C=CC1=CCN(S(=O)(=O)C(C)(C)C)[C@@H]1CCO`, the inhibition was -4.63%.

On to `CN[C@H]1C[C@H]2c3[nH]c4c(-c5ccccc5)cccc4c3CCN2C(=O)[C@H]1[C@H](C)O`, for which the inhibition was -3.8%. To `CCCCCCCCN1C(=O)[C@@H](CC(=O)NCCCC)C[C@@]2(C(=O)OC)C1=C[C@H](C(C)(C)C)O[C@@H]2C` belongs -9.75%; to `COC(=O)C1=C(C)N(Cc2ccccc2C(F)(F)F)C(=NCc2ccc(C(F)(F)F)cc2)NC1c1ccc(F)cc1` (centres undefined), -9.8%. As for `COC(=O)[C@@]12C[C@@H](CC(=O)NCCCCc3ccccc3)C(=O)N(CCc3ccc(OC)c(OC)c3)C1=CCC(C)(C)C2`, the inhibition is -8.1%. To `COc1ccc(C2=CN(Cc3ccccc3)C(c3ccc(OC)cc3)CC2=O)cc1` (centres undefined) belongs -3.32%; to `COc1ccc(C2CC(c3cccs3)=NN2C(=O)CSc2nncs2)cc1OC` (centres undefined), -3.4%. To `COc1ccc(-c2ccccc2C2Cc3nnccc3CN2C(=O)Nc2ccccc2)cc1` (centres undefined) belongs -4.58%.
